Sampled rows, rich in hits. Any-hit rate of the full collection: about 2.7%.
SENP7 block – SENP7 protease inhibitors, primary screen, biochemical, luminescence, uHTS. recombinant SENP7, Z-RLRGG-aminoluciferin luminescence, 40 min. inhibition, % at 5 µM. 1.5% of 330,000 active. AID 434973, 2010;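 active means inhibition above about 50% at the single test dose, limit read from the data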;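 further: plate controls were DMSO with enzyme for no effect and no enzyme buffer wells for full effect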
SENP6 block – SENP6 protease inhibitors, primary screen, biochemical, luminescence, uHTS; 1.8% of 330,000 active; Recombinant SENP6 catalytic domain, aminoluciferin luminescence; inhibition, % at 10 µM;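 active means inhibition above about 50% at the single tested dose, limit read from the data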;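 further: plate controls were DMSO wells with enzyme for no effect and DMSO wells lacking enzyme for full effect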
SENP8 block-1 – human SENP8 protease inhibitors, primary screen, biochemical, fluorescence, Nedd8 protein substrate, uHTS; Sentrin-specific protease 8 (Homo sapiens), Q96LD8; recombinant SENP8; inhibition, % at 20 µM; 0.64% of 360,000 active; AID 602440, 2012; in the data active means inhibition mostly above about 40%, no sharp cut-off; inactive means mostly below about 27%
HSP90 refold inh – HSP90 inhibitors, primary screen, cell lysate, luminescence | inhibition, % at 5.6 µM | Heat shock protein HSP 90 (rabbit reticulocyte lysate; luciferase refolding) | Rabbit reticulocyte lysate, luciferase refolding luminescence, 3 h | 0.91% of 290,000 active;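 active means inhibition above the screen-wide mean plus 3 SD, computed separately per campaign, cut at about 16% in these data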;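 further: 0% = DMSO wells and 100% = 60 µM geldanamycin wells; inhibitors lower the luminescence because luciferase stays unfolded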
SENP8 block-2 – SENP8 protease inhibitors, primary screen, biochemical, luminescence. 1.2% of 330,000 active. AID 2540, 2010. Sentrin-specific protease 8 (Homo sapiens), Q96LD8. purified SENP8, Z-RLRGG-aminoluciferin cleavage. inhibition, % at 10 µM; in the data active means inhibition above about 50%
HSP90 confirm – HSP90 inhibitors, confirmation, cell lysate, luminescence. shares compounds with HSP90 refold inh. rabbit reticulocyte lysate, luciferase refolding luminescence, 3 h. inhibition, % at 5.9 µM. 64% of 2,300 active; in the data active means inhibition above about 18%;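 further: 0% = vehicle wells and 100% = reference inhibitor wells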
FLuc counter – firefly luciferase inhibitors, HSP90 counter-screen, confirmation, artefact control for HSP90 inhibitor project, biochemical, luminescence, triplicate; shares compounds with HSP90 refold inh; 48% of 2,300 active; purified native firefly luciferase; inhibition, % at 5.9 µM;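 active means inhibition above the mean inhibition of all tested sample wells plus 3 SD, cut at about 10% in these data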;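 further: 0% = DMSO with luciferase and 100% = wells lacking luciferase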
Target sequence (P08659 whole entry, looked up): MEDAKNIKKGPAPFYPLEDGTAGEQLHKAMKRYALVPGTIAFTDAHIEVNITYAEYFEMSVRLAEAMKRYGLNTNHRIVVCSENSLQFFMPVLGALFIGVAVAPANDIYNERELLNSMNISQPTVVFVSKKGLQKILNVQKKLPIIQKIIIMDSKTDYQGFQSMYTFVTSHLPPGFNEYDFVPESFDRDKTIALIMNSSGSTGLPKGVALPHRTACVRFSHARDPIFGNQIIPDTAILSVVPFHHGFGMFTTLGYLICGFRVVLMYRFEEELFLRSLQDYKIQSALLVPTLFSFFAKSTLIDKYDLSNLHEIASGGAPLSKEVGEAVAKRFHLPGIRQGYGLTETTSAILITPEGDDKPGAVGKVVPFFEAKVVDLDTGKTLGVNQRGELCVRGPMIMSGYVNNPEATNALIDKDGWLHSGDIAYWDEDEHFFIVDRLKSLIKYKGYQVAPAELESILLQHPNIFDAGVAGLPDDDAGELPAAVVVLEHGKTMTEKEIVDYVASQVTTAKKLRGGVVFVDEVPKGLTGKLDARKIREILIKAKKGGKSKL
* hit, by the source's call; / = no result given.

SMILES	SENP7 block	SENP6 block	SENP8 block-1	HSP90 refold inh	SENP8 block-2	HSP90 confirm	FLuc counter
CC1CCN(c2ncnc3c2cnn3-c2ccccc2)CC1	-5	11	-6	-3	11	/	/
COc1ccc(S(=O)(=O)N2CCC3(CC2)OCCN3S(=O)(=O)c2cccs2)cc1OC	9	-8	8	/	-5	/	/
CCCCSc1ncnc2[nH]ncc12	-3	0	16	-2	-6	/	/
COC(=O)c1ccc(-n2c(C)cc(-c3csc(NC(=O)c4ccc(S(=O)(=O)N(C)C)cc4)n3)c2C)cc1	6	7	13	25*	7	24*	-9
C=CCOc1ccccc1CN1CCC(n2nccc2NC(=O)C2CCOC2)CC1 (stereo not drawn)	14	-9	-1	-3	-4	/	/
COc1ccccc1NC(=O)c1ccc2nc(C)sc2c1	3	15	4	-3	-7	/	/
CC1CCN(c2ccc(/C=N\Nc3nncn3N)cc2[N+](=O)[O-])CC1	/	/	25	60*	/	-4	-8
Cc1ccc(NCC(=O)N=Nc2c(O)[nH]c3ccc([N+](=O)[O-])cc23)cc1	21	12	/	1	-4	/	/
COc1cccc(/C=C/C(=O)Nc2cccc(C(C)=O)c2)c1OC	29	33	-62	-4	12	/	/
O=c1c2cc(NC(=S)NC3CCN(Cc4ccccc4)CC3)ccc2nc2n1CCCCC2	9	-16	0	-1	-4	/	/
O=C(Nc1ccncc1)c1ccc(Cl)c(S(=O)(=O)N2CCCCC2)c1	-10	-2	7	/	12	/	/
COc1ccc(OC)c(C(=O)c2c(C)oc3cc([N+](=O)[O-])c(O)c([N+](=O)[O-])c23)c1	6	-17	19	4	6	/	/
Cc1[nH][nH]c(=O)c1C(c1cc2c(cc1Br)OCO2)c1c(C)[nH][nH]c1=O	-1	14	7	2	-4	/	/
Nc1cccc2c1C(=O)N(C(=O)c1ccco1)C2=O	-6	-10	-276	5	1	/	/
NC(=O)Cc1ncc(C(F)(F)F)cc1Cl	-7	-27	14	25*	-1	-1	-5
COc1ccc(/C=C/C(=O)Nc2ccccc2C(=O)O)cc1OC	17	72*	-46	72*	63*	55*	52*
COc1ccccc1/C=N\N=C(\N)c1ccccn1	18	-18	26	25*	-4	9	-12
Cc1ccc2nc(-c3sc4nc(C)cc(C)c4c3N)[nH]c2c1	-11	-21	-285	25*	-18	23*	19*
Cc1cc(C(=O)Nc2ccc(Cl)cc2)on1	9	-7	12	-1	-1	/	/
COc1ccc(CCN(C)CCCC(C#N)(c2cc(OC)c(OC)c(OC)c2)C(C)C)cc1OC (stereo not drawn)	4	1	5	0	10	/	/
Cc1c(/C=N/Nc2ccc(C(=O)O)cc2)c2ccccc2n1C	10	4	-398	42*	3	38*	26*
COc1cccc(C(=O)NC(=S)Nc2ccc(N3CCCC3)cc2)c1	-3	19	27	1	11	/	/
O=c1oc2ccc(Cl)cc2nc1/C=C(\O)c1ccco1	-5	-27	6	82*	-1	79*	-5
COc1ccc(/C=N/Nc2nc3ccccc3[nH]2)c(OC)c1OC	0	49	-303	27*	38	54*	62*
Brc1ccc(-c2nc(-c3cccnc3)no2)o1	26	39	-99	-5	-18	/	/
SMILES	SENP7 block	SENP6 block	SENP8 block-1	HSP90 refold inh	SENP8 block-2	HSP90 confirm	FLuc counter
COc1ccc(NC(=S)Nc2ccccn2)cc1	10	-23	34	26*	-9	-9	-18
O=C(Cn1cc(C(=O)c2ccco2)c2ccccc21)NC1CC1	5	18	-25	25*	-3	-9	-11
Cc1nnc(SCc2cnc(-c3ccc(C(C)C)cc3)s2)n1C	2	1	22	38*	-2	50*	41*
O=C(C1CCCO1)N1CCc2ccccc21 (stereo not drawn)	5	-7	20	6	3	/	/
COc1cc(/C=C2\SC(=S)N(CC(=O)O)C2=O)ccc1OC(=O)c1ccco1	1	3	24	-1	-14	/	/
Cc1ccc(-n2nc3c(c2NC(=O)c2cccs2)CS(=O)(=O)C3)c(C)c1	-15	-8	12	86*	-10	-2	-1
CN(C)CCCN(C(=O)CCSc1ccccc1)c1nc2cc3c(cc2s1)OCO3	13	21	25	57*	-5	-3	-13
O=C(COC(=O)C1CC(=O)N(Cc2ccccc2)C1)Nc1cccc([N+](=O)[O-])c1 (stereo not drawn)	-12	0	13	/	-16	/	/
O=C(Cc1csc(N2CCOCC2)n1)N/N=C/c1ccc(Cl)cc1Cl	0	-4	22	4	6	/	/
COc1ccc(-c2cc(C)nc3c(-c4ccccc4)cnn23)cc1	/	/	18	21*	/	45*	28*
CC(=O)Nc1ccc(-n2c(=O)c3ccccc3c3ccccc3c2=O)cc1	1	-1	0	24*	-8	9	-1
Cc1cc(C(=O)Cn2nc(C(=O)O)c3ccccc3c2=O)c(C)n1CC(F)(F)F	-2	-9	2	26*	-14	45*	-22
CC(C)c1ccc(-n2cccc2/C=C2/C(=N)N3C=CSC3=NC2=O)cc1	-7	-10	-4	32*	-11	22*	3
CCCn1nnnc1SCC(=O)Nc1nnc(CC)s1	4	-15	11	1	6	/	/
N/C(Cc1ccc(Cl)cc1)=N\OC(=O)c1ccccc1	8	-10	25	5	-1	/	/
C=CCn1c(C)cc(C(=O)COC(=O)CNC(=O)c2ccccc2)c1C	-7	-12	18	17*	-6	6	29*
Cc1cc(C(=O)COC(=O)c2cccc(NS(C)(=O)=O)c2)c(C)n1CC1CCCO1 (stereo not drawn)	1	-24	-19	/	-4	/	/
CCCn1c(N)c(N(CCOC)C(=O)/C=C/c2cccc(Cl)c2)c(=O)[nH]c1=O	-2	-10	13	6	0	/	/

Screening results: PubChem BioAssay, several laboratories
